Assay results as given in PubChem BioAssay AID686978 (National Center for Advancing Translational Sciences (NCATS), 2013).
Out of some 420,000 compounds screened, about 64,000 (15%) were called active. Not shown: some 27% with an inconclusive outcome. The list is a sample of the results. Values without a mark were called inactive. Calls follow the shape of the dose curve; as a rule, active = well fitted inhibition curve with a large enough effect; inconclusive = small, poorly fitted or top-dose-only effect; inactive = flat fitted curve, though single readings scatter.

Assay: qHTS for Inhibitors of human tyrosyl-DNA phosphodiesterase 1 (TDP1): qHTS in cells in absence of CPT; also: nearly all actives have a fitted effect of over 55% in size
Settings: DT40 Tdp1-/- hTDP1 cells, no CPT, ATP luminescence, 48 h; activity change, negative = growth inhibition: at 46.2 µM (top of the series)
How it was run: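 Chicken DT40 Tdp1-/- cells complemented with human TDP1, screened without camptothecin (DMSO vehicle only), 400 cells/well. Compounds pin-transferred, cells incubated at 37 °C for at least 48 hr. Growth read as ATP-dependent luminescence (CellTiter-Glo, 30 min at RT).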
% is scaled to controls: 0 for no effect and ±100 for the full control effect; potency is read from the fitted curve at half-maximal effect.

| Structure (SMILES) | Potency | activity change, negative = growth inhibition [%] |
| --- | --- | --- |
| COc1ccc(C2c3ccc(O)cc3Oc3ncn(CCCO)c(=N)c32)cc1OC (centres undefined) | – | 7.05 |
| Cc1c(C(=O)Nc2cccc(-c3nnc4n3CCCCC4)c2)oc2ccccc12 | 16.4 µM (active) | – |
| COC(C[C@@H](O)C[C@H](O)[C@H](C)OCc1ccccc1)OC | – | 10.3 |
| Cc1nc(N2CCOCC2)c2c(C(=O)NCc3cccc(Cl)c3)c(C)oc2n1 | – | -1.65 |
| O=C(Nc1ncc2c(n1)CC(c1ccco1)CC2=O)c1ccc(Cl)cc1 (centres undefined) | – | -25.7 |
| COCCCNC(=O)Cc1ccc(-n2c(C)nc3cccnc32)cc1 | – | -5.57 |
| Cc1ccc(C(=O)N/C(=C\c2ccco2)C(=O)NC2CCS(=O)(=O)C2)cc1 (centres undefined) | – | 6.49 |
| Cc1n[nH]c(C)c1S(=O)(=O)N1CCCC(C(=O)NCC2COc3ccccc3O2)C1 (centres undefined) | – | -25.9 |
| CCc1c(C)nc2c(OC)cccc2c1Cl | – | -7.5 |
| CCC1NC(=O)c2cccnc2-n2c1nc1ccc(C)cc1c2=O (centres undefined) | – | 3.31 |
| CS/C(=C\C(=O)c1ccco1)Nc1ccccc1Cl | – | -29.9 |
| Cc1onc(-c2ccccc2)c1C(=O)N1CCOCC1 | – | -11 |
| CCc1nc2ccc(C(=O)Nc3cc(-c4ccccc4)ccc3OC)cn2c1N(CC)CC(=O)N(C)C | 11.6 µM (active) | – |
| CCc1ccc(-c2nn(-c3ccccc3C)cc2C(=O)N2CCN(C3CCS(=O)(=O)C3)CC2)cc1 (centres undefined) | – | 4.44 |
| Cc1cc(NC(=O)c2ccc(-c3ccc(Cl)cc3)o2)cc(-c2nc3ncccc3o2)c1O | – | -17.9 |
| O=S(=O)(c1ccc(Br)cc1)c1nc(-c2ccccc2)oc1NCc1cccnc1 | – | -18.3 |
| O=C(O)CCC(=O)N(Cc1ccco1)c1nc(-c2ccccc2)cs1 | – | 1.02 |
| Cc1occc1C(=O)NC1CCCN(Cc2ccc(CC(C)C)cc2)C1 (centres undefined) | 20.6 µM (active) | – |
| CC1=CC(=C(C#N)c2nc3ccccc3s2)C=C(C)N1c1ccc(F)cc1F | 18.4 µM (active) | – |
| Cc1nnc(NC(=O)/C=C/c2ccco2)s1 | – | -3.69 |
| COCCOC(=O)C1=C(C)NC(=O)NC1c1ccc(Cl)cc1 (centres undefined) | – | -8.4 |
| COc1ccc(S(=O)(=O)N2CCN(CC(=O)N3c4ccccc4CC3C)CC2)cc1OC (centres undefined) | – | -5.83 |
| CCNC(=S)N(CCN(CC)CC)Cc1cc2cc3c(cc2[nH]c1=O)OCO3 | – | -4.4 |
| CCn1cc(C(=O)N2CCN(Cc3ccc4c(c3)OCO4)CC2)c2cc(OC)c(OC)cc2c1=O | – | -20.4 |
| CC(C)(C)OC(=O)N(Cc1ccco1)S(=O)(=O)c1ccccc1Br | – | 3 |
| C/C(=N\N1CCN(Cc2ccc(C)cc2)CC1)c1ccco1 | – | -25.2 |
| Nc1ccn(C2CC(O)C(CO)O2)c(=O)n1 (centres undefined) | – | -4.34 |

| Structure (SMILES) | Potency | activity change, negative = growth inhibition [%] |
| --- | --- | --- |
| Cc1ccc(-c2noc(CNC(=O)c3ccoc3C)n2)cc1 | – | -9.26 |
| N#Cc1c(N)sc2c1CCN(C(=O)OCc1ccccc1)C2 | – | -24.9 |
| Cc1cc(F)ccc1NC(=O)C(C)n1c2ccccc2c2nc(=O)cc(C)n21 (centres undefined) | – | -0.709 |
| O=C(NCC(=O)N1CCN(c2ncc(C(F)(F)F)cc2Cl)CC1)c1ccc(Br)o1 | 18.4 µM (active) | – |
| CC(=O)Nc1ccccc1OC(=O)N1CCOCC1 | – | 3.24 |
| COC(=O)c1ccc2nc(-c3ccccc3)c(Cc3ccc(OC)cc3C)n2c1 | 23.1 µM (active) | – |
| CN1CCN(C(CNC(=O)c2ccccc2F)c2ccc3c(c2)OCO3)CC1 (centres undefined) | – | 3.73 |
| O=C(NCc1ccc(Cl)cc1)c1ccc2c(c1)nnn2C1CCCC1 | inactive | – |
| O=C(NC1CCCCC1)C(c1cc2ccccc2o1)n1c(=O)c(-c2ccco2)nc2ccccc21 (centres undefined) | 16.4 µM (active) | – |
| COC(=O)c1ccc(COC(=O)c2cnc(Cl)c(Cl)c2)cc1 | – | -7.94 |
| Cc1cc(C)c2c(c1)cc(C)c1nnc(SCC(=O)Nc3cc(C)on3)n12 | 11.6 µM (active) | – |
| C/C(=C\C(=O)c1ccccc1)Nc1cccc(O)c1 | – | -19.5 |
| Cc1ccc(C(=O)c2ccc(N3CCN(C)CC3)c([N+](=O)[O-])c2)cc1 | 23.1 µM (active) | – |
| CC(C)NS(=O)(=O)c1ccc(NC(=O)c2cccnc2)cc1 | – | -17.9 |
| CCOc1cccc(/C=N/NC(=S)NCCN2CCOCC2)c1O | 2.91 µM (active) | – |
| COc1cccc(N2CCN(C(=O)CCCCCn3c(=O)[nH]c4ccccc4c3=O)CC2)c1 | 20.6 µM (active) | – |
| Cc1cc(C)cc(NC(=O)CCN2C(=O)c3ccccc3C2=O)c1 | – | -11.8 |
| COc1ccccc1CNC(=O)C1CCN(C(=O)[C@@H]2Cc3ccccc3CN2)CC1 | – | 5.32 |
| O=C(C[C@H]1C/C=C\C[C@@H](NC(=O)OCC2c3ccccc3-c3ccccc32)C(=O)O[C@@H](c2ccccc2)CNC1=O)N[C@H](CO)Cc1ccccc1 | 18.4 µM (active) | – |
| COc1cccc(C(O)Cc2nc3ccccc3n2C)c1OC (centres undefined) | – | -14.5 |
| Cc1ccc(N2C(=O)c3ccccc3C2(O)c2ncc[nH]2)cc1 (centres undefined) | – | -4.39 |
| COc1cc(C=NC2CCCCC2)ccc1O | – | -20.7 |
| O=C(CSc1ncccn1)N1CCCC1 | – | -10.3 |
| Cn1c(CNC(=O)c2ccco2)nnc1SCC(=O)N1CCN(c2ccccc2)CC1 | – | 0.952 |
| c1ccc(-c2nnc3n2NC(c2ccc4c(c2)OCO4)S3)cc1 (centres undefined) | – | -7.07 |
| CCC(=O)N1CCc2cc(S(=O)(=O)NC(C(=O)N3CCc4ccccc4C3)C(C)C)ccc21 (centres undefined) | – | -0.707 |
| Cc1oc2c(c1C(=O)N1CCOCC1)C(=O)c1ccccc1C2=O | 2.59 µM (active) | – |
